# Screening data as filed in PubChem BioAssay.
# Hits are enriched below; roughly 2.9% of the tested compounds scored in any of these assays.
# pPAFAH FP inh = pPAFAH (human) enzyme inhibition; recombinant pPAFAH, FP-rhodamine probe fluorescence polarization; Q13093; actives 1.5% (n = 330,000); inhibition, % at 3.39 µM; AID 463082;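 active = inhibition above the mean inhibition across the screen plus 3 SD, cut at about 25% in these data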;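 also: inhibitors block binding of the rhodamine activity-based probe so polarization drops; 0% = enzyme with DMSO and 100% = wells lacking pPAFAH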
# Target sequence (Q13093 whole entry, looked up): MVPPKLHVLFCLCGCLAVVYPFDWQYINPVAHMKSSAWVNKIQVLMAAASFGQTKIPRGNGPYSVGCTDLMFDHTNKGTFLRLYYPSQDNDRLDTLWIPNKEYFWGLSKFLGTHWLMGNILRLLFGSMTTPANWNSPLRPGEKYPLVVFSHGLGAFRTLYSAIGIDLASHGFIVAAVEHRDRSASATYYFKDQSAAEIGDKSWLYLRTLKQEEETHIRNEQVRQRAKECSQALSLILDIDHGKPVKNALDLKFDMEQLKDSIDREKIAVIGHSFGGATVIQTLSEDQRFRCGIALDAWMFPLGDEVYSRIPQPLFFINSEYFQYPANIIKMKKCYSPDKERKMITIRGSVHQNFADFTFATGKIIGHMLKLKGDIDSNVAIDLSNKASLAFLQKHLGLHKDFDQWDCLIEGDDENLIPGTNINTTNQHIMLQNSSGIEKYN
# PAFAH1B3 inh = PAFAH1B3 (human) inhibition. recombinant PAFAH1B3, FP-rhodamine probe, fluorescence polarization. Q15102. AID 492972. inhibition, % at 3.39 µM. actives 0.28% (n = 340,000);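 active = inhibition above the screen-wide average of all tested compounds plus 3 SD, cut at about 25% in these data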;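 also: 0% = enzyme with DMSO only and 100% = wells lacking PAFAH1B3 protein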
# PAFAH1B2 FP inh = inhibitors of human PAFAH1B2. P68402. recombinant PAFAH1B2, FP-rhodamine activity probe, fluorescence polarization. inhibition, % at 3.39 µM. actives 1.2% (n = 340,000);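 active = inhibition above the mean of all tested compounds plus 3 SD, cut at about 24% in these data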;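 also: 0% = enzyme with DMSO and 100% = wells lacking PAFAH1B2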
# EBNA-1 inhibitor = blocks EBNA-1 binding to DNA; inhibition, % at 14.8 µM; EBNA-1 DNA binding, fluorescence polarization; actives 0.34% (n = 300,000); in the data active = inhibition above about 28%
# PAFAH2 FP inh = inhibitors of human PAFAH2; Q99487; recombinant PAFAH2, FP-rhodamine activity probe, fluorescence polarization; inhibition, % at 3.39 µM; actives 0.99% (n = 340,000); AID 492956;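 active = inhibition above the mean over all tested compounds plus 3 SD, cut at about 30% in these data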;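 also: inhibitors block probe labeling of enzyme so polarization drops; 0% = enzyme with DMSO and 100% = wells lacking PAFAH2 protein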
# ZTA DNA inh = ZTA (EBV) inhibition in EBNA-1 counter-screen; P03206; inhibition, % at 11 µM; AID 2234; ZTA-DNA binding, fluorescence polarization; actives 0.15% (n = 320,000); in the data active = inhibition above about 33%
# Numbers without * were called inactive; . = no result given; + = active, no number.
SMILES,pPAFAH FP inh,PAFAH1B3 inh,PAFAH1B2 FP inh,EBNA-1 inhibitor,PAFAH2 FP inh,ZTA DNA inh
O=C(COC(=O)C12CC3CC(CC(C3)C1)C2)NNC(=O)c1ccccc1,1,6,40*,.,3,.
O=C(CCC1CCCN(C(=O)CCCc2ccccc2)C1)N1CCN(c2ccccn2)CC1 (configuration not stated),25*,4,7,-8,-2,7
O=C1C2C3C=CC(C2C(=O)N1c1cccc(O)c1)C1C2C(=O)N(c4cccc(O)c4)C(=O)C2C31 (configuration not stated),3,1,10,-8,3,6
Cc1cccc(NC(=O)CNC(=O)CSc2nnc(C(F)(F)F)n2C)c1C,1,6,-2,.,-1,0
COC(=O)c1c(C)[nH]c(C(=O)COC(=O)CCNS(=O)(=O)c2cccc(C(F)(F)F)c2)c1C,33*,0,-6,.,-1,-16
Cc1cc(C)n(C(=O)c2ccc(NC(=O)C3CC3)cc2)n1,9,2,4,2,2,-8
CN(C)c1ccc2nc3ccc(=[N+](C)C)cc-3sc2c1,3,8,3,+,12,.
CC(C)C(C)NC(=O)COC(=O)c1cc(S(=O)(=O)N(C)C)ccc1N1CCCC1 (configuration not stated),-2,.,.,5,.,8
CCCCn1c(N)c(N(C(=O)CSc2nncn2-c2ccccc2)C2CCCC2)c(=O)[nH]c1=O,.,8,7,.,1,.
Cc1ccc(CNC(=O)N[C@@H](Cc2ccccc2)C(=O)O)cc1,1,2,26*,-15,0,-22
CSCCC(NS(=O)(=O)c1cccc(C(F)(F)F)c1)C(=O)Nc1ccccc1N1CCCC1 (configuration not stated),10,3,26*,10,6,9
COc1ccc(C2=NOC(Cn3nc(-c4ccccc4)cc3C(=O)NCc3ccccc3OC)C2)cc1 (configuration not stated),-6,-11,-6,.,-21,.
Cc1noc(C)c1-c1nc(CS(=O)(=O)c2ccc(Cl)cc2)no1,-4,5,30*,6,9,-12
COC(=O)C(Cc1ccc(O)cc1)NC(=O)C(C)NC(=O)c1ccc(C(C)(C)C)cc1 (configuration not stated),4,7,27*,-4,6,2
CCc1ccc(S(=O)(=O)Nc2cc3c(cc2N2CCOCC2)n(C)c(=O)c(=O)n3C)cc1,4,9,26*,-20,16,5
CC(=O)N1CCN(c2ccc(NCc3ccccc3)cc2)CC1,32*,0,6,0,-4,1
Cc1ccc(CCNC(=O)C2CC(c3cccc(F)c3)=NO2)cc1 (configuration not stated),-1,7,28*,2,3,-3
CN(C)S(=O)(=O)c1cccc(NC(=O)c2sccc2-c2ccccc2)c1,.,8,17,.,2,.
NS(=O)(=O)c1ccc(CCNC(=O)c2cc(-c3ccc(Br)cc3)nc3ccccc23)cc1,-11,-18,-8,5,-13,-3
CC1CC(=O)Nc2ccccc2N1S(=O)(=O)c1cccc(Cl)c1 (configuration not stated),-4,-5,2,-8,-4,-8
COc1ccc(NS(=O)(=O)c2cc(NC(=O)/C=C/c3cccs3)ccc2N2CCOCC2)cc1,-10,-19,-5,73*,-44,-18
O=C(COC(=O)C1CC1)Nc1ccc2[nH]c(=O)[nH]c2c1,4,7,-2,-1,-3,17
Cc1ccc(S(=O)(=O)N2CCN(C(=O)C(C)Cn3nc(C)c(C)c3C)CC2)cc1 (configuration not stated),3,5,8,2,-4,0
Cc1sc(NC(=O)CCCC(=O)O)c(C(N)=O)c1-c1ccccc1,1,-1,-2,8,2,5
CC(C)CC(OC(=O)c1nsc(Cl)c1Cl)C(=O)NCc1cccs1 (configuration not stated),-4,3,7,-14,0,-3
SMILES,pPAFAH FP inh,PAFAH1B3 inh,PAFAH1B2 FP inh,EBNA-1 inhibitor,PAFAH2 FP inh,ZTA DNA inh
Cc1nc(C)c(C(=O)OCC(=O)Nc2ccccc2)s1,26*,13,-1,.,95*,0
CC(=O)Nc1nn(C)c2nc(C)cc(C)c12,1,4,-2,2,2,26
N#C/C(=C(/O)c1ccccc1F)c1nc2cc(C(F)(F)F)ccc2s1,2,11,82*,0,25,-1
CC(Cc1n[nH]c(=S)n1N)c1ccccc1 (configuration not stated),-2,2,7,-1,-1,-2
O=C(COC(=O)C1CCC1)Nc1ccc(OC(F)F)cc1,-1,-3,4,-4,16,-2
NC(=O)CCN(C(=O)c1cccc(S(=O)(=O)N2CCc3ccccc32)c1)c1ccccc1,-1,4,27*,.,-3,-3
Cc1ccc(S(=O)(=O)Nc2ccc(NC(=O)CN3CCCCC3)c(Cl)c2)cc1,26*,10,8,0,3,-12
Cc1nnc(NC(=O)C23CC4CC(C)(CC(C)(C4)C2)C3)s1,0,1,26*,1,-1,-20
O=C(COc1ccc(Cl)cc1)NNC(=O)C(=O)N1CCCCC1,5,0,31*,8,1,7
CS(=O)(=O)c1ccc(Cl)c(NC(=O)COC(=O)CCCN2C(=O)c3cccc4cccc(c34)C2=O)c1,0,4,-1,10,13,-3
CCc1ccc(C2CC(c3ccc(C)cc3)Nc3nc(N)nn32)cc1 (configuration not stated),-7,1,25*,-3,3,2
O=C(COC(=O)c1cnccn1)Nc1ccc(Cl)cn1,5,5,-2,-4,-5,5
O=C(CN1CCN(S(=O)(=O)c2ccc(Cl)cc2)CC1)NC1CC1,-4,-3,29*,-5,0,-6
COc1ccccc1CNC(=O)COc1cc2c(c3oc(=O)cc(C)c13)CCC(C)(C)O2,12,2,27*,5,18,1
COc1ccc(COC(=O)C2=C(C)NC(=O)NC2c2cc(Br)c(O)c(OC)c2)cc1 (configuration not stated),2,6,8,0,8,-25
O=C1c2cccnc2C(=O)N1Cc1ccc(S(=O)(=O)N2CCOc3ccccc32)cc1,1,2,3,0,13,-7
Cc1ccc2c(cnn2C(=O)CCC(=O)NC2CCCCC2)c1,6,-4,8,-7,12,3
COc1ccc(-c2nsc(SCC(=O)NCC3CCCO3)n2)cc1 (configuration not stated),2,6,0,-3,7,3
Cc1nn(-c2ccccc2Cl)c(Cl)c1/C=N/Nc1cccc(C(=O)O)c1,-4,4,0,-6,14,7
O=c1oc2ccccc2nc1/C=C(O)/C=C\c1ccccc1,33*,-2,6,-9,2,-24
CC(NC(=O)CN1C(=O)NC(Cc2ccccc2)(Cc2ccccc2)C1=O)C12CC3CC(CC(C3)C1)C2 (configuration not stated),7,-3,72*,5,10,-15
COc1ccc2c(/C=N/Nc3ccc(C(=O)O)cc3)c[nH]c2c1,28*,6,-1,-4,-4,-10
C=C(C)C(COc1c2occc2cc2ccc(=O)oc12)OC(C)(C)C(O)COc1c2occc2cc2ccc(=O)oc12 (configuration not stated),7,7,66*,.,1,.
